# Measured values from PubChem BioAssay (NCATS).
# Several values for one entry are separate records, joined by “and”; a condition that tells them apart may be missing. Equal values may be shown once. Records with an inconclusive call do not appear. Entries that show only a call come without a potency. Activity calls are given as the source filed them. The call rests on the fitted dose curve; in most records, active means well fitted curve in the direction sought with a large enough effect; inconclusive means small, poorly fitted or top-dose-only effect, or another doubt; inactive means no such curve, though single readings can be large; an effect the other way counts as inactive or inconclusive.
# Test system: not listed separately
# Assay: Inducers of the Endoplasmic Reticulum Stress Response (ERSR) in human glioma: Validation (AID 504836)
# Conditions: human glioma cells, ER stress response reporter; series mostly up to 38.3 µM
# In short: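 Stably transfected U87-MG glioma cells carrying a GRP78-based luciferase sensor; 16 h compound incubation. Luminescence end-point read 10 min after Bright-Glo addition at room temperature.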
row,Compound,outcome
1,CCCNC(=O)NS(=O)(=O)c1ccc(Cl)cc1,inactive
2,NC[C@H](O)c1ccc(O)c(O)c1,inactive
3,COc1cc2c(c(OC)c1OC)-c1ccc(OC)c(=O)cc1[C@@H](NC(C)=O)CC2,inactive
4,C[C@](N)(Cc1ccc(O)c(O)c1)C(=O)O,inactive
5,CC12CC3CC(C)(C1)CC(N)(C3)C2,inactive
6,NNCCc1ccccc1,inactive
7,Nc1nc(N)c2nc(-c3ccccc3)c(N)nc2n1,inactive
8,Cn1ccc2cc3c(cc21)CCN3C(=O)Nc1cccnc1,inactive
9,CN(C)c1nc(N(C)C)nc(N(C)C)n1,inactive
10,Fc1ccc([C@@H]2CCNC[C@H]2COc2ccc3c(c2)OCO3)cc1,inactive
11,CCOC(=O)C1=C(C)NC(C)=C(C(=O)OC)C1c1cccc(Cl)c1Cl (configuration not stated),inactive
12,COc1cc2nc(N3CCN(C(=O)C4COc5ccccc5O4)CC3)nc(N)c2cc1OC (configuration not stated),inactive
13,CN1CCN(C2=Nc3cc(Cl)ccc3Nc3ccccc32)CC1,inactive
14,CN(C)C(=O)C(CCN1CCC(O)(c2ccc(Cl)cc2)CC1)(c1ccccc1)c1ccccc1,inactive
15,CN(C)CCC=C1c2ccccc2C=Cc2ccccc21,inactive
16,Cc1cc2c(C(C)C)c(O)c(O)c(C=O)c2c(O)c1-c1c(C)cc2c(C(C)C)c(O)c(O)c(C=O)c2c1O,inactive
17,Cc1ccc(S(=O)(=O)NC(=O)NN2CCCCCC2)cc1,inactive
18,Oc1ccc(C2CNCCc3c2cc(O)c(O)c3Cl)cc1 (configuration not stated),inactive
19,COc1cc2nc(N(C)CCCNC(=O)C3CCCO3)nc(N)c2cc1OC (configuration not stated),inactive

# Molecular target: Ubiquitin carboxyl-terminal hydrolase 1 (Homo sapiens) (UniProt O94782)
# Sequence (O94782 whole entry, looked up): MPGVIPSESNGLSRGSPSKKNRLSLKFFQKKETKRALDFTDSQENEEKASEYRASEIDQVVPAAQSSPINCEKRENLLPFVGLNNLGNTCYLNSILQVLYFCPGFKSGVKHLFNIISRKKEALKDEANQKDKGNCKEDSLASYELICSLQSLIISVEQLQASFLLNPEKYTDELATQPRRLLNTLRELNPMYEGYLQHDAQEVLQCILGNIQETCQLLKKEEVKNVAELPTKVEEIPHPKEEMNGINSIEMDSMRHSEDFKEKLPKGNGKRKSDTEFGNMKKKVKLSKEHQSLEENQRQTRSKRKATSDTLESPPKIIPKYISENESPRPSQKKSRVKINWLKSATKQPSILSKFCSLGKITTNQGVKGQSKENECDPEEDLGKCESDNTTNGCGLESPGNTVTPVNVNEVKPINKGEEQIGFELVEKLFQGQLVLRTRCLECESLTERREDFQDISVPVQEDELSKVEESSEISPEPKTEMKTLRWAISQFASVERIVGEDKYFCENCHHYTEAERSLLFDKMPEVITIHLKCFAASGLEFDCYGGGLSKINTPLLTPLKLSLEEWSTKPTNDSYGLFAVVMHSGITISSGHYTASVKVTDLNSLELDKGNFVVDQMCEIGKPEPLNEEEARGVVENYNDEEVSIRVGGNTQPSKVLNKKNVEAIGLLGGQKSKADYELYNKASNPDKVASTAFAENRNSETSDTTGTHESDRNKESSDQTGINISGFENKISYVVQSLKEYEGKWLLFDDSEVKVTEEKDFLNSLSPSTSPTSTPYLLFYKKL
# Assay: Inhibitors of USP1/UAF1: Pilot qHTS (AID 504865); further: nearly all actives have a fitted effect of over 35% in size; further: potency means the concentration at half of the fitted maximal effect
# Conditions: purified USP1/UAF1, Ub-rhodamine cleavage fluorescence; series mostly up to 114 µM
# In short: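 Deubiquitinase activity followed as kinetic rhodamine fluorescence release from 150 nM Ub-Rho. 1 nM USP1/UAF1 with compound, after 15 min room-temperature preincubation, in HEPES pH 7.8 buffer containing TCEP, EDTA, BSA and Tween-20.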
row,Compound,Potency
1,Clc1cccc(N2CCNCC2)c1,inactive
2,COc1cc2c(c(OC)c1OC)-c1ccc(OC)c(=O)cc1[C@@H](NC(C)=O)CC2,inactive
3,Cc1cc2c(C(C)C)c(O)c(O)c(C=O)c2c(O)c1-c1c(C)cc2c(C(C)C)c(O)c(O)c(C=O)c2c1O,22.4 µM (active) and 31.6 µM (active) and 10 µM (active)
